Anesthetic bind = qHTS Assay for Identification of Novel General Anesthetics. Ferritin light chain (Equus caballus), P02791. apoferritin/1-aminoanthracene competitive binding, fluorescence. Potency, µM (top dose mostly 77.5 µM), for inactives: at the highest dose activity change, negative = displacement, most hits filed as inhibitors. hit rate 0.074% among 350,000. AID 485281, 2010; further: on the % scale 0 is the no-effect control and ±100 the full control effect; nearly all actives have a fitted effect of over 20% in size
Target sequence (P02791 2-175 limits assumed): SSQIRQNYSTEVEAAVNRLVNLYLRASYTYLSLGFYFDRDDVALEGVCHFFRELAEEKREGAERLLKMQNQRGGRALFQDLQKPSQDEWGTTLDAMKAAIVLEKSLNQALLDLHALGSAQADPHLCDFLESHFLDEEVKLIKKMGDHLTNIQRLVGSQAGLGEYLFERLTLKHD
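Probe: 1-aminoanthracene (50% saturated, PBS). Protein: horse-spleen apoferritin, 10 uM. Incubation: 10 min, room temperature. Detection: 380 nm excitation, 535 nm emission. Analysis: normalized response, four-parameter Hill.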
ERG Ets-DNA blk = qHTS for Small Molecule Inhibitors of the ERG Ets/DNA interaction; Transcriptional regulator ERG (Homo sapiens), P11308; fluorescence polarization, His-ERG Ets domain / labelled DNA; Potency, µM (highest dose often 76.9 µM), without a hit: at the highest dose FP activity, negative = inhibition, hits mostly inhibitors; hit rate 0.028% among 370,000; AID 624246, 2012; active means well fitted inhibition curve with a large enough effect in the polarisation, with a control signal flat; inconclusive means small, poorly fitted or top-dose-only effect, or effect the other way, or a change in a side signal; inactive means no such curve, though single readings can be large or run the other way; the % refers to the polarisation;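 further: polarization taken with two DNA probes labelled with fluorescein and Texas red; % of control where 0% means no effect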
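His-tagged ERG Ets domain (1 uM in the protein solution; 300mM KCl, 50mM Tris-HCl, 1mM EDTA, 1mM DTT, pH 7.5) received compound, then a probe mix of 5 nM fluorescein-DNA and 100nM Texas-615-DNA. Fluorescence polarization was read for both dyes.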
BRCA1 expr act = qHTS Assay to Identify Small Molecule Activators of BRCA1 Expression; MCF7-BRCA1-FFLuc reporter, luminescence, 48 h; response scale: scaled: vehicle 0%, 10 µM genistein 100%; hit rate 1.1% among 380,000; Potency, µM (titrated, usually from 46.1 µM), for the others: top-dose activation, usual class: activators; further: nearly all actives have a fitted effect of over 80% in size
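Reporter cells (MCF7, BRCA1 promoter-firefly luciferase) received library compounds across a concentration series for 48 h. End-point luminescence was measured and concentration-effect curves derived after normalization.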
GoLoco inh red = qHTS Assay for Inhibitors of RGS12 GoLoco Motif Activity (Red Fluorophore) | Potency, µM (highest dose often 61.6 µM), without a hit: top-dose activity, negative = inhibition, hits mostly inhibitors | hit rate 0.44% among 230,000 | Gai1:RGS12 GoLoco peptide FP, rhodamine, 10 min; active means well fitted inhibition curve with a large enough effect, not every such curve was filed as active; inactive means no such curve, though single readings can be large or run the other way; further: on the % scale 0 is the no-effect control and ±100 the full control effect; nearly all actives have a fitted effect of over 30% in size
Target sequence (P63096 whole entry, looked up): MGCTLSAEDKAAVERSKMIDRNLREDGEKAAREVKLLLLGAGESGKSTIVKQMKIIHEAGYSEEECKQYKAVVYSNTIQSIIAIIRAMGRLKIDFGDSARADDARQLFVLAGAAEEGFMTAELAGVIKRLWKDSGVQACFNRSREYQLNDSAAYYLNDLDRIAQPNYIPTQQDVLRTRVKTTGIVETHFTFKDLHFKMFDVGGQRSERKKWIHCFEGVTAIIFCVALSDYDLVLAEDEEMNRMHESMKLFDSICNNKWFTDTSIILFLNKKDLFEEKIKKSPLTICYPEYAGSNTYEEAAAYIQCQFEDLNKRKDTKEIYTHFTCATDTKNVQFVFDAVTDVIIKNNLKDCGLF
* marks the source's active call; other numbers are inactive results; i = inactive; ? = inconclusive; . = no result shown; ! = not confirmed by another sample; [ ] = remark or other dose. Only some compounds are listed: those with a hit (about 1.2% of all), similar ones and a draw of the others. Unless noted, the call rests on the fitted dose curve; in most records, active means well fitted curve in the direction sought with a large enough effect; inconclusive means small, poorly fitted or top-dose-only effect, or another doubt; inactive means no such curve, though single readings can be large; an effect the other way counts as inactive or inconclusive. Potency means the concentration at half of the fitted maximal effect.

SMILES	Anesthetic bind	ERG Ets-DNA blk	BRCA1 expr act	GoLoco inh red
O=C(NCc1ccccc1)c1ccc(-c2ccccc2F)o1	5%	.	11µM*	-5%
COC(=O)/C(=C\c1ccc(O)cc1)c1nc2ccccc2[nH]1	-14%	3%	-7%	14%
CC(CC(C)(C)C)CP(=O)(O)CC(C)CC(C)(C)C (stereo not given)	4%	.	.	.
O=C1CC(c2ccc3c(c2)OCCO3)Oc2ccc([N+](=O)[O-])cc21 (stereo not given)	-10%	-11%	3%	.
COc1cc2c(cc1/C=C/C(=O)O)OC(C)C2 (stereo not given)	462%	-1%	0%	0%
CN(C)c1ccc(C2CCc3ccccc3N2C(=O)c2ccccc2)cc1 (stereo not given)	.	.	-8%	.
Cc1cc(C(=O)COC(=O)c2ccc(Cl)c(S(N)(=O)=O)c2)c(C)n1C1CC1	.	5%	11µM*	.
CN(C)/C=C/C(=O)c1cnc(-c2cccc(Cl)c2)s1	?	-16%	?	4%
Cc1ccc(CONC(=O)c2ccc(C)cc2)cc1	.	-4%	?	.
Cc1nc2oc3ccc(F)cc3c(=O)c2cc1C(=O)O	2%	4%	29%	.
O=C(CCCc1ccccc1)Nc1cccc([N+](=O)[O-])c1	?	5%	13µM*	.
COc1cccc([C@@H]2Oc3ccc(OC)cc3C(=O)[C@H]2OC(=O)NCCc2ccc(OC)c(OC)c2)c1	.	.	.	-8%
O=C(COc1ccc(Cl)cc1Cl)c1ccc[nH]1	-15%	2%	10µM*	41%
CC(=O)Nc1ccc(-c2ccccc2)s1	-7%	-9%	-2%	18µM*
CCOC(=O)c1ccc(NC(=O)CC2Nc3cc(C)c(C)cc3NC2=O)cc1 (stereo not given)	-8%	1%	.	.
CC1CCCCN1C(=O)COC(=O)c1ccc(N2CCCC2=O)cc1 (stereo not given)	.	-12%	34%	.
CCOC(=O)c1cc(-c2nnc(-c3ccc(Cl)cc3)o2)c(C)nc1C	-5%	1%	-1%	13%
Cc1ccc(CONC(=O)c2ccc(Cl)cc2)cc1	.	0%	8.9µM*	.
Cc1ccc(C2CCN(C(=O)Nc3ccccc3)C2)cc1 (stereo not given)	-22%	2%	5µM*	-4%
O=C(COc1ccccc1O)c1cccs1	28µM*	3%	23%	3%
CCN(CC)c1ccc(-c2nnc(SCC(=O)NCc3ccco3)n2CC)cc1	.	.	3%	.
Cc1cccn2cc(CNc3ccccc3)nc12	2%	3%	14µM*	-3%
CCN(CC)Cc1c(O)ccc2cc(-c3nc4ccccc4n3C)c(=O)oc12	i	-11%	11µM*	.
CCCOC(=O)N1CCN(/[N+]([O-])=N/Oc2ccc([N+](=O)[O-])cc2[N+](=O)[O-])CC1	-9%	.	.	.
Cc1ccc(OCC(=O)N2CCCCC2)c(Br)c1	-2%	-1%	11µM*	4%
SMILES	Anesthetic bind	ERG Ets-DNA blk	BRCA1 expr act	GoLoco inh red
N#C/C(=C(\O)c1ccco1)c1ccccn1	?	-1%	?	-18%
COc1ccc(C(=O)N2CCCC(c3ccccc3)C2)cc1 (stereo not given)	?	7%	?	3%
CC(=O)Nc1cc(O)c2nonc2c1O	.	.	-61%	.
O=[N+]([O-])c1ccccc1NCCNc1ncc(C(F)(F)F)cc1Cl	-22%	11%	66%	7%
O=C(N/N=C1\CCc2ccccc21)c1ccccc1O	-2%	4%	-38%	5%
N#Cc1c(N)nc2c(c1N)CC(COc1ccccc1)O2 (stereo not given)	4%	1%	11µM*	-1%
CCOc1ccc(C(=O)Nc2ccc(-c3nc4ccccc4[nH]3)cc2)cc1[N+](=O)[O-]	-9%	6%	3.2µM*!	6%
Cc1ccc(NC(=O)CC2CCCC2)c(Br)c1	?	-16%	13µM*	.
CC(C)CN(CC(C)C)c1ccc(/C=C/c2ccnc3ccccc23)cc1	.	.	-23%	.
CC(c1ncncc1F)[C@](O)(Cn1cncn1)c1ccc(F)cc1F (stereo not given in full)	.	.	.	0%
Cc1ccc(NC(=O)Nc2cccs2)cc1	-21%	0%	1.3µM*	19%
O=C(NNCc1ccccc1)c1ccccn1	.	-3%	1.1µM*	.
O=C(Nc1ccc2nsnc2c1)c1cccs1	-10%	2%	-9%	1%
N#C/C(=C\c1ccc(OCc2ccc(F)cc2)cc1)C(=O)Nc1cccc(C(=O)O)c1	-8%	2%	11µM*	-5%
CC(C)c1ccc(C(=O)CSc2ncn[nH]2)cc1	?	-5%	14µM*	0%
Cn1c2ccccc2c(=O)c2ccc(C#Cc3ccccn3)cc21	-3%	9%	11µM*	.
CC(=O)NC(Cc1ccc([N+](=O)[O-])cc1)C(=O)NCC(N)C(=O)c1ccccc1 (stereo not given)	.	.	-41%	.
COc1ccc(-c2csc(N=C(N)N)n2)cc1	-14%	-2%	?	9%
Cn1c2ccccc2c2ncn(CCCN3CCOCC3)c(=O)c21	-2%	-4%	0%	9%
CC(C)[N+](C)(C)CC#CC(O)(c1ccccc1)c1ccccc1	-4%	-1%	-26%	3.2µM*
CN(C)c1ccc(-c2nc3cnccn3c2Nc2ccc3c(c2)OCCO3)cc1	-4%	-4%	44%	5%
CCOc1ccc(Nc2cc(C)nc(N3CCOCC3)n2)cc1	-11%	-6%	12%	3%
CCC(CC)C(=O)NCc1ccc2c(c1)cc(C)n2C	-10%	-6%	6%	0%
Cc1cccc(-c2nn(C(=S)Nc3ccccc3)cc2-c2ccnc3ccccc23)n1	-4%	.	.	.
COc1ccc(Cn2ccnc2SCC(=O)NC2CCCC2)cc1	35µM*	12%	-13%	.
SMILES	Anesthetic bind	ERG Ets-DNA blk	BRCA1 expr act	GoLoco inh red
O=C(CN(CCc1c[nH]c2ccccc12)S(=O)(=O)c1ccccc1)N1CCCCCC1	.	.	-28%	.
CC(=O)Nc1ccc(/C=C/C(=O)c2ccc(-n3nncc3-c3ccccc3)cc2)cc1	.	.	-56%	.
Cc1ccc(OCCn2c(=O)sc3ccccc32)cc1	-7%	14%	5.6µM*	-7%
Cc1c(C(=O)OCC(=O)N2CCCC(C)C2)oc2ccccc12 (stereo not given)	.	1%	10µM*	.
CN(C)c1ccnc2sc(C(=O)c3ccc(Br)cc3)c(N)c12	-3%	-7%	71%	22%
C(/C=C/c1ccco1)=N/N1CCN(c2ccccc2)CC1	-15%	-3%	10µM*	-10%
CCCOc1ccc(CN2C(=O)C(=O)c3cccc(C)c32)cc1	32µM*	4%	.	.
O=C(Nc1ccc2ccccc2n1)C1CCCCC1	5%	-14%	2.8µM*	10%
Cc1nnc(SCC(=O)Nc2nsc(-c3ccc(C(C)(C)C)cc3)n2)s1	?	4%	1.1µM*	5%

High-throughput results deposited in PubChem BioAssay by National Center for Advancing Translational Sciences (NCATS).
